Measured values reported in PubChem BioAssay.
Values without a mark were called inactive. Calls of active or inactive are those of the source.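 The calls were made as follows: active = thallium flux through the channel raised or lowered by more than 3 SD from vehicle-only wells, actives on both sides; inactive = the rest.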

What was measured:
Experiment in all cases: BK channel mutant inhibitors and activators – cell-based, U2OS BacMam, thallium flux, beta subunits, selectivity assay, profiling panel (AID 1259406);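 also: initial slope of Thallos dye fluorescence rise after thallium is added; log ratio against the mean of 0.3% DMSO vehicle wells on the same plate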
[1] = system: F380Y/beta2Delta; settings: U2OS BacMam BK variants, at 30 µM
[2] = system: F380Y/beta4; settings: U2OS BacMam BK variants, at 30 µM
[3] = target: Calcium-activated potassium channel subunit alpha-1 (Homo sapiens) + Leucine-rich repeat-containing protein 26 (Homo sapiens) (UniProt Q12791+Q2I0M4); settings: U2OS BacMam BK variants, F380Y/Slo1WT/gamma1, at 30 µM
Sequence of Calcium-activated potassium channel subunit alpha-1 (Homo sapiens) + Leucine-rich repeat-containing protein 26 (Homo sapiens) (Q2I0M4 whole entry, looked up, one chain of several): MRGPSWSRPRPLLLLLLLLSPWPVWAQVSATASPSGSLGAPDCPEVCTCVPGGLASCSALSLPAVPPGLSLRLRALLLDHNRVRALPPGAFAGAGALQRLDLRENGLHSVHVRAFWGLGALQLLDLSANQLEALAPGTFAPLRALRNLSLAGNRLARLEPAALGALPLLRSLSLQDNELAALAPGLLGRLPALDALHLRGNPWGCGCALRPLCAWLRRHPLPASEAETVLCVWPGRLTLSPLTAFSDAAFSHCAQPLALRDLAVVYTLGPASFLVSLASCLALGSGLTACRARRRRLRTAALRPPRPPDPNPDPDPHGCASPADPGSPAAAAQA

[4] = system: R275C; settings: U2OS BacMam BK variants, at 30 µM
[5] = system: R275C/beta1; settings: U2OS BacMam BK variants, at 30 µM
[6] = system: R275C/beta2Delta; settings: U2OS BacMam BK variants, at 30 µM
[7] = system: R275C/beta4; settings: U2OS BacMam BK variants, at 30 µM
[8] = system: R275C/Slo1WT/beta2; settings: U2OS BacMam BK variants, at 30 µM

| Structure (SMILES) | log fold change Tl+ flux [1] | log fold change Tl+ flux [2] | log fold change Tl+ flux [3] | log fold change Tl+ flux [4] | log fold change Tl+ flux [5] | log fold change Tl+ flux [6] | log fold change Tl+ flux [7] | log fold change Tl+ flux [8] |
| --- | --- | --- | --- | --- | --- | --- | --- | --- |
| COC(=O)C1=C(C)NC(C)=C(C(=O)O[C@@H]2CCCN(Cc3ccccc3)C2)[C@@H]1c1cccc([N+](=O)[O-])c1 | -0.042 | -0.0532 | -0.0108 | -0.0526 | 0.192 (active) | 0.191 (active) | -0.0168 | -0.0109 |
| CCN1CCCC1CNC(=O)c1cc(S(=O)(=O)CC)c(N)cc1OC (stereo not given) | 0.0211 | 0.00308 | -0.0597 | -0.0334 | 0.00406 | -0.0411 | -0.0037 | 0.0112 |
| CC(=O)Nc1ccc(CC(=O)O)cc1 | -0.0235 | -0.0309 | -0.0302 | -0.0367 | -0.0357 | -0.0277 | -0.0244 | -0.00738 |
| Nc1nc2c(ncn2COC(CO)CO)c(=O)[nH]1 | 0.0461 | 0.0377 | -0.00437 | 0.0708 | -0.0192 | 0.0472 | -0.0224 | -0.00303 |
| Cc1[nH]cnc1CN1CCc2c(c3ccccc3n2C)C1=O | -0.0209 | -0.0392 | 0.00572 | -0.066 | 0.0308 | -0.0141 | 0.0279 | 0.0535 |
| O=C(O)CCNC(=O)c1ccc(N=Nc2ccc(O)c(C(=O)O)c2)cc1 | -0.00246 | 0.0201 | 0 | -0.0367 | 0.0608 | 0.0174 | 0.00146 | 0.0188 |
| CNCC(O)c1ccc(O)c(O)c1 (stereo not given) | 0.0367 | -0.0084 | 0.0503 | 0.0399 | -0.0203 | -0.0287 | -0.0313 | -0.0974 |
| CCCc1nc(C)c2c(=O)[nH]c(-c3cc(S(=O)(=O)N4CCN(CC)CC4)ccc3OCC)nn12 | 0.0398 | 0.0304 | 0.0127 | -0.0462 | 0.019 | 0.017 | -0.00355 | 0.00306 |
| N#Cc1ccc(C(c2ccc(C#N)cc2)n2cncn2)cc1 | 0.0563 | 0.0185 | 0.0131 | -0.0506 | -0.0148 | -0.0137 | -0.0251 | 0.00776 |
| Nc1ccn([C@H]2CC[C@@H](CO)O2)c(=O)n1 | -0.0145 | 0.0289 | 0.0157 | -0.0969 | -0.00164 | -0.00877 | 0.00428 | 0.0272 |
| COCc1c(C(C)C)nc(C(C)C)c(/C=C/[C@@H](O)C[C@@H](O)CC(=O)O)c1-c1ccc(F)cc1 | 0.143 (active) | 0.268 (active) | 0.103 (active) | 0.0107 | 0.391 (active) | 0.192 (active) | 0.207 (active) | 0.0728 |
| Nc1nnc(-c2cccc(Cl)c2Cl)c(N)n1 | -0.0167 | -0.0171 | 0.000443 | 0.00303 | 0.00854 | 0.0465 | -0.0247 | -0.000749 |
| CCc1oc2ccccc2c1C(=O)c1cc(Br)c(O)c(Br)c1 | 0.479 (active) | 0.628 (active) | 0.428 (active) | 0.0187 | 0.704 (active) | 0.431 (active) | 0.722 (active) | 0.347 (active) |
| Nc1nc2c(ncn2CCC(CO)CO)c(=O)[nH]1 | -0.015 | -0.0159 | -0.013 | 0.00432 | 0.00335 | 0.0147 | -0.0144 | -0.0115 |
| CN1CCN(C2=Nc3cc(F)ccc3Cc3ccccc32)CC1 | 0.0383 | 0.075 | -0.0172 | -0.0264 | 0.0276 | 0.0198 | 0.0369 | 0.0225 |
